Assay results as given in PubChem BioAssay (EPA / NIEHS).
Results filed as inconclusive are left out. Activity calls are given as the source filed them. Rule for the calls, unless noted: active = hit-call score of the fitted dose curve at least 0.9, where 1 is the maximum; inactive = score below 0.9.

Columns and labels:
[1] = CCTE_Harrill_HTTr_Viability_DMEM_24hr: (Pilot) CCTE's 24-hour Cell Viability Assessment for the High-Throughput Transcriptomics (HTTr) Platform, in MCF-7 cells cultured in DMEM + 10% fetal bovine serum, Harrill Lab (AID 2283975)
Summary of the method: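 Pilot study: propidium iodide dye exclusion, imaged by high content microscopy, after 24 h compound exposure (eight concentrations) in MCF-7 cultured in DMEM + 10% fetal bovine serum; DMSO served as negative control and baseline.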

[2] = CCTE_Harrill_HTTr_Viability_PRF_DMEM_6hr: (Pilot) CCTE's 6-hour Cell Viability Assessment for the High-Throughput Transcriptomics (HTTr) Platform, in MCF-7 cells cultured phenol red-free DMEM + 10% charcoal-stripped fetal bovine serum, Harrill Lab (AID 2283976)
Summary of the method: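 Membrane integrity by high-content imaging of propidium iodide uptake, six hours after dosing with eight concentrations. Cells: MCF-7 grown in phenol red-free DMEM plus 10% charcoal-stripped serum; DMSO serves as baseline for bidirectional fits.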

[3] = CCTE_Harrill_HTTr_Viability_PRF_DMEM_12hr: (Pilot) CCTE's 12-hour Cell Viability Assessment for the High-Throughput Transcriptomics (HTTr) Platform, in MCF-7 cells cultured in phenol red-free DMEM + 10% charcoal-stripped fetal bovine serum, Harrill Lab (AID 2283977)
Summary of the method: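 Membrane integrity was scored via propidium iodide dye exclusion imaging, fitted in both directions relative to DMSO. Compounds ran as eight-point dilutions for 12 hours on MCF-7 grown in phenol red-free DMEM plus 10% charcoal-stripped serum.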

[4] = CCTE_Harrill_HTTr_Viability_PRF_DMEM_24hr: (Pilot) CCTE's 24-hour Cell Viability Assessment for the High-Throughput Transcriptomics (HTTr) Platform, in MCF-7 cells cultured in phenol red-free DMEM + 10% charcoal-stripped fetal bovine serum, Harrill Lab (AID 2283980)
Summary of the method: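 Propidium iodide exclusion imaged at 24 h after dosing scores viability; cells were MCF-7 grown in phenol red-free DMEM plus 10% charcoal-stripped serum, tested in eight concentrations, fitted in both directions against DMSO.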

[5] = CCTE_Harrill_HTTr_Apoptosis_DMEM_6hr: (Pilot) CCTE's 6-hour Apoptosis Assessment for the High-Throughput Transcriptomics (HTTr) Platform, in MCF-7 cells cultured in DMEM + 10% fetal bovine serum, Harrill Lab (AID 2283981)
Summary of the method: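 MCF-7 cells grown in DMEM + 10% FBS were exposed for 6 hours to an eight-point dilution series. CellEvent Caspase 3/7 Green signal was imaged; activity fitted bidirectionally against DMSO.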

[6] = CCTE_Harrill_HTTr_Apoptosis_DMEM_12hr: (Pilot) CCTE's 12-hour Apoptosis Assessment for the High-Throughput Transcriptomics (HTTr) Platform, in MCF-7 cells cultured in DMEM + 10% fetal bovine serum, Harrill Lab (AID 2283982)
Summary of the method: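 Caspase-3/7 activity was measured by high-content imaging (CellEvent Caspase 3/7 Green) after a 12-hour exposure of MCF-7 cells grown in DMEM with 10% FBS. Eight-point concentration series, fitted bidirectionally against vehicle.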

[7] = CCTE_Harrill_HTTr_Apoptosis_DMEM_24hr: (Pilot) CCTE's 24-hour Apoptosis Assessment for the High-Throughput Transcriptomics (HTTr) Platform, in MCF-7 cells cultured in DMEM + 10% fetal bovine serum, Harrill Lab (AID 2283983)
Summary of the method: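 Caspase-3/7 activity read by high-content imaging (CellEvent Green reagent) 24 h after dosing. MCF-7 cells grown in DMEM with 10% FBS received an eight-point concentration series; fits were bidirectional versus DMSO.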

[8] = CCTE_Harrill_HTTr_Apoptosis_PRF_DMEM_6hr: (Pilot) CCTE's 6-hour Apoptosis Assessment for the High-Throughput Transcriptomics (HTTr) Platform, in MCF-7 cells cultured phenol red-free DMEM + 10% charcoal-stripped fetal bovine serum, Harrill Lab (AID 2283984)
Summary of the method: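 Caspase-3/7 activity (CellEvent Green) read by high-content imaging 6 h after dosing, eight concentrations. Cells: MCF-7, phenol red-free DMEM with 10% charcoal-stripped serum. Curves fit both directions against DMSO.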

[9] = CCTE_Harrill_HTTr_Apoptosis_PRF_DMEM_24hr: (Pilot) CCTE's 24-hour Apoptosis Assessment for the High-Throughput Transcriptomics (HTTr) Platform, in MCF-7 cells cultured in phenol red-free DMEM + 10% charcoal-stripped fetal bovine serum, Harrill Lab (AID 2283986)
Summary of the method: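 Eight concentrations tested for 24 h on MCF-7 grown in charcoal-stripped serum, phenol red-free DMEM. High content imaging of CellEvent Caspase 3/7 Green signal gives apoptosis read-out, fitted both ways relative to DMSO.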

[10] = TOX21_TR_RXR_BLA_Antagonist_Followup_viability: Viability Assessment in the Tox21 Thyroid Hormone Receptor beta Retinoid X Receptor alpha (RXRa) Antagonism Beta-lactamase (BLA) Follow-Up Assay (AID 2283979; active = hit-call score of the fitted dose curve at least 0.9, where 1 is the maximum)
Summary of the method: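 RXRa-UAS-bla HEK293T cells seeded 2,500/well in phenol red-free DMEM with 2% charcoal-stripped FBS, attached 5 h, then exposed to compounds at 11 concentrations in triplicate for 16 h at 37C/5% CO2. Viability read by CellTiter-Glo ATP luminescence; bidirectional fit versus DMSO.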

[11] = CCTE_Shafer_MEA_acute_spike_number: CCTE's Neural Acute Assay for Total Number of Spikes, Shafer Lab (AID 2284008);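 for AC50: curve fitted for decrease in spike count so AC50 reflects inhibitors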
Summary of the method: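 Total spike count from 40 min recordings before and during compound exposure (0.03-40 uM), given as per-well percent change. Cortical cultures from rat, DIV 13 or 15, 37 C; adaptive detection threshold 8x rms noise.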

[12] = CCTE_Simmons_MITO_basal_resp_rate: CCTE's HepG2 Seahorse XF Respirometric Screening Assay at Basal Respiratory State, Simmons Lab (AID 2284001); conditions: actives raise or lower the signal
Summary of the method: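 Readout is oxygen consumption rate after test compound injection, measured by Seahorse XF in HepG2 cells. Seven concentrations from 125 nM up to 100 uM final are tested, and activity in either direction is fitted against DMSO.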

[13] = CCTE_Simmons_MITO_max_resp_rate: CCTE's HepG2 Seahorse XF Respirometric Screening Assay at Maximal Respiratory State [uncoupled], Simmons Lab (AID 2284002); conditions: actives raise or lower the signal
Summary of the method: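 Maximal (FCCP-uncoupled) respiration rate in HepG2, from Seahorse kinetic OCR over 72 min at 6 min cycles. Compounds at 125 nM–100 uM final, 7 points, three biological replicates; both directions fit relative to DMSO.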

[14] = CCTE_Simmons_MITO_inhib_resp_rate: CCTE's HepG2 Seahorse XF Respirometric Screening Assay at Inhibited Respiratory State [full ETC block], Simmons Lab (AID 2284006); conditions: actives raise or lower the signal
Summary of the method: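 Test chemicals at seven final concentrations (125 nM–100 uM) in three biological replicates, with DMSO as vehicle. HepG2 oxygen consumption was then tracked on a Seahorse XF96 for 72 min through FCCP and rotenone/antimycin A phases, with the inhibited-phase rate as the endpoint.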

[15] = CCTE_Simmons_MITO_viability: CellTiter-Glo Viability Assessment for CCTE's HepG2 Seahorse XF Respirometric Screening Assay [post-hoc], Simmons Lab (AID 2284007; active = hit-call score of the fitted dose curve at least 0.9, where 1 is the maximum;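 for AC50: cells exposed to chemical for 90 min before the ATP read; actives lower ATP signal relative to DMSO baseline meaning reduced viability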)
Summary of the method: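 Post-hoc viability check on the HepG2 respirometry plates: luciferase-based ATP signal measured once, after 90 min compound exposure spanning 125 nM–100 uM final. Activity was referenced to DMSO as baseline.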

[16] = biological target: Ratio of Nucleoli Translocation and Cytoplasm, AR (gene 367) (UniProt P10275); assay: UPITT_HCI_U2OS_AR_TIF2_Nucleoli_Cytoplasm_Ratio_Antagonist: University of Pittsburgh U2OS Androgen Receptor-Transcriptional Intermediary Factor 2 (AR-TIF2) Antagonism High Content Imaging Assay for Ratio of Nucleoli Translocation and Cytoplasm (AID 2283999; active = hit-call score of the fitted dose curve at least 0.9, where 1 is the maximum;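 note: antagonists lower the DHT-driven ratio of nucleolar to cytoplasmic red signal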)
Summary of the method: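 This antagonist-mode endpoint tracks AR-RFP localisation, the nucleolus-to-cytoplasm intensity ratio, in TIF2-GFP-coexpressing U2OS cells. DMSO stays at or below 0.5%; testing spans 20 uM single-dose and 0.195–50 uM series, with DHT setting the activity baseline.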

[17] = biological target: Ratio of Nucleoli Translocation and Cytoplasm, AR (gene 367) (UniProt P10275); assay: UPITT_HCI_U2OS_AR_TIF2_Nucleoli_Cytoplasm_Ratio_Agonist: University of Pittsburgh U2OS Androgen Receptor-Transcriptional Intermediary Factor 2 (AR-TIF2) Agonism High Content Imaging Assay for Ratio of Nucleoli Translocation and Cytoplasm (AID 2284000; active = hit-call score of the fitted dose curve at least 0.9, where 1 is the maximum;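 note: hits raise the red nucleolar to cytoplasm ratio above vehicle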)
Summary of the method: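 Primary screen at 20 uM final (0.2% DMSO), then triplicate confirmation and dose-response from 0.195 to 50 uM final (0.5% DMSO). Cells: U2OS with AR-RFP and TIF2-GFP. Endpoint is the nucleoli/cytoplasm red-fluorescence ratio, gain-of-signal vs DMSO.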

[18] = biological target: Nucleoli Translocation, AR (gene 367) (UniProt P10275); assay: UPITT_HCI_U2OS_AR_TIF2_Nucleoli_Agonist: University of Pittsburgh U2OS Androgen Receptor-Transcriptional Intermediary Factor 2 (AR-TIF2) Agonism High Content Imaging Assay for Nucleoli Translocation (AID 2283998; active = hit-call score of the fitted dose curve at least 0.9, where 1 is the maximum)
Summary of the method: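 Nucleolar translocation of AR-RFP, with TIF2-GFP coexpressed in human osteosarcoma U2OS, imaged by high-content fluorescence. Compounds tested singly at 20 uM final, confirmed in triplicate, then titrated 0.195–50 uM final; gain-of-signal relative to DMSO.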

Chain of Ratio of Nucleoli Translocation and Cytoplasm, AR (gene 367) (P10275 whole entry, looked up): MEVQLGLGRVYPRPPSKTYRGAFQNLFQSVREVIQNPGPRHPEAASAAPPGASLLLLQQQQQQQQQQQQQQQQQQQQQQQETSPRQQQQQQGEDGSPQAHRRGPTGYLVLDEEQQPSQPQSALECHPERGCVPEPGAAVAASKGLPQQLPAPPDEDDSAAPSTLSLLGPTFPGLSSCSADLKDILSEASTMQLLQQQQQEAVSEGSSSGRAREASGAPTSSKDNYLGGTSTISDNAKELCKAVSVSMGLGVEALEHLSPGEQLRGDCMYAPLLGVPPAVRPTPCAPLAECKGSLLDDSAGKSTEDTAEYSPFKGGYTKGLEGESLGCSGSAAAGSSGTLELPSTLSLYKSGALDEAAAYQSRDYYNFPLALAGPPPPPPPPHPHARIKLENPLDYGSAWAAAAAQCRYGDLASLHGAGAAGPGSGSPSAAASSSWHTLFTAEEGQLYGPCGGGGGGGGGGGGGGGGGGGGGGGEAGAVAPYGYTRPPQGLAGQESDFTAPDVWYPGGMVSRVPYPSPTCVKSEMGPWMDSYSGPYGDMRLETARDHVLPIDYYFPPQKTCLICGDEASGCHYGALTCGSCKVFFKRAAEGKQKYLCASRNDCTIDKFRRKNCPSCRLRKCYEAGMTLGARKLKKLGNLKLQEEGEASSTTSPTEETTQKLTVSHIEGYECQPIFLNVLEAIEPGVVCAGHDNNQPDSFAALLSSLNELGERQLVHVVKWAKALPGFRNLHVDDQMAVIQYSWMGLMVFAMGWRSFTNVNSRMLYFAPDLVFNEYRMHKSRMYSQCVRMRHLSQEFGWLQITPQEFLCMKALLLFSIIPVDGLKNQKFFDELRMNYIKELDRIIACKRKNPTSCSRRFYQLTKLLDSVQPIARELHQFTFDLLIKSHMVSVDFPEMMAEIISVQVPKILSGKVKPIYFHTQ
Chain of Nucleoli Translocation, AR (gene 367) (P10275 whole entry, looked up): as above

Q: Which results are given for `CCOC(=O)C(C)(C)Oc1ccc(Cl)cc1`?
A: outcome [1]: inactive; outcome [2]: inactive; outcome [3]: inactive; outcome [4]: inactive; outcome [5]: inactive; outcome [6]: inactive; outcome [7]: inactive; outcome [8]: inactive; outcome [9]: inactive

Q: For `Nc1nc(N)c2nc(CNc3ccc(C(=O)N[C@@H](CCC(=O)O)C(=O)O)cc3)cnc2n1`, which outcome [10] is on record?
A: inactive

Q: With `O=c1[nH]cc(F)c(=O)[nH]1` as the compound, how does the outcome [10] read?
A: inactive

Q: Which outcome [11] does the source give for `c1cc(-c2ccncc2)ccn1` here?
A: inactive

Q: Which outcome [11] does the source give for `CCCCCCCCCCCCCCCCCC(=O)O` here?
A: inactive

Q: With `Clc1cc(Cl)c(Cl)cc1Cl` as the compound, how does the outcome [11] read?
A: inactive

Q: What does the source list for `Cc1oc(-c2ccccc2)nc1CCOc1cccc2c1ccn2CCC(=O)O`?
A: AC50 [12]: 3.11 µM (active); outcome [13]: inactive; outcome [14]: inactive; outcome [15]: inactive

Q: With `CN1CCCC1=O` as the compound, how does the outcome [11] read?
A: inactive

Q: With `CNCc1cc(F)ccc1Oc1ccc(Cl)c(Cl)c1` as the compound, how does the AC50 [11] read?
A: 3.97 µM (active)

Q: Which outcome [11] does the source give for `FC(F)(F)C(F)(F)C(F)(F)C(F)(F)C(F)(F)C(F)(F)CCI` here?
A: inactive

Q: For `NS(=O)(=O)c1cc2c(cc1Cl)NCNS2(=O)=O`, which outcome [11] is on record?
A: inactive

Q: With `C[Si]1(C)O[Si](C)(C)O[Si](C)(C)O[Si](C)(C)O1` as the compound, how does the outcome [11] read?
A: inactive

Q: Which outcome [11] does the source give for `O=C(O)CCCCC(=O)O` here?
A: inactive

Q: With `Cc1ccc(C(C)C)c(O)c1` as the compound, how does the outcome [11] read?
A: inactive

Q: What does the source list for `Cc1cc(NC(=O)C(=O)O)cc(C)c1Oc1ccc(O)c2c1CCC2`?
A: outcome [16]: inactive; outcome [17]: inactive

Q: With `C=CCc1ccc(O)c(OC)c1` as the compound, how does the outcome [11] read?
A: inactive

Q: Which outcome [18] does the source give for `COc1ccc2c(c1)c(CC(=O)O)c(C)n2C(=O)c1ccc(Cl)cc1` here?
A: inactive

Q: What about the outcome [16] of the same compound?
A: inactive

Q: What about the outcome [17] of the same compound?
A: inactive

Q: What about the AC50 [12] of the same compound?
A: 13.4 µM (active)

Q: And the outcome [13]?
A: inactive

Q: What about the outcome [14] of the same compound?
A: inactive

Q: What about the outcome [15] of the same compound?
A: inactive

Q: And the outcome [11]?
A: inactive

Q: Which results are given for `C=CCOC(=O)c1ccccc1C(=O)OCC=C`?
A: AC50 [12]: 36.2 µM (active); outcome [13]: inactive; outcome [14]: inactive; outcome [15]: inactive; outcome [11]: inactive

Q: For `Nc1ccccc1N`, which outcome [11] is on record?
A: inactive

Q: Which outcome [11] does the source give for `Nc1ccc2c(c1)C(=O)c1ccccc1C2=O` here?
A: inactive

Q: With `COc1cc(/C=C/C(=O)CC(=O)/C=C/c2ccc(O)c(OC)c2)ccc1O` as the compound, how does the outcome [18] read?
A: inactive

Q: What about the AC50 [16] of the same compound?
A: 5.79 µM (active)

Q: And the outcome [17]?
A: inactive

Q: Which outcome [11] does the source give for `CCCCCCCCCCO` here?
A: inactive

Q: Which results are given for `CC(=O)Oc1ccccc1C(=O)O`?
A: outcome [18]: inactive; outcome [17]: inactive; outcome [11]: inactive

Q: Which results are given for `COc1cc(S(=O)(=O)O)c(C)cc1N=Nc1c(O)ccc2cc(S(=O)(=O)O)ccc12`?
A: AC50 [12]: 38.7 µM (active); outcome [13]: inactive; AC50 [14]: 23.8 µM (active); AC50 [15]: 50 µM (active)

Q: Which results are given for `Cc1c(C(=O)O)c(O)cc2c1C(=O)c1c(O)c([C@@H]3O[C@H](CO)[C@@H](O)[C@H](O)[C@H]3O)c(O)c(O)c1C2=O`?
A: outcome [12]: inactive; outcome [13]: inactive; AC50 [14]: 3.25 µM (active); AC50 [15]: 40.1 µM (active)

Q: Which outcome [11] does the source give for `NCC1(Cc2noc(=O)[nH]2)CCCCC1` here?
A: inactive

Q: With `Cc1ccc2ncccc2c1` as the compound, how does the outcome [11] read?
A: inactive

Q: What does the source list for `Cc1cccc(Nc2cc(Cl)nc(SCC(=O)O)n2)c1C`?
A: outcome [17]: inactive; outcome [12]: inactive; outcome [13]: inactive; outcome [14]: inactive; outcome [15]: inactive

Q: With `CC(=O)C(C)=CC1C(C)=CCCC1(C)C` (stereo unspecified) as the compound, how does the outcome [11] read?
A: inactive
